PubChem BioAssay (Tox21)
Inconclusive results are not listed. Where a call stands in place of a potency, no number is given. Active and inactive are the calls of the source. Unless noted, the call rests on the fitted dose curve.

How the values were obtained:
[1] = qHTS assay to identify small molecule antagonists of the sonic hedgehog signaling (Shh) pathway (AID 1259369); further: nearly all actives have a fitted effect of over 45% in size; further: potency means the concentration at half of the fitted maximal effect
Outline: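 Read-out is luminescence from a firefly luciferase gene controlled by the Gli1 response element, in 3T3Gli1-Luc cells pre-incubated 4hr then exposed to compounds and conditioned medium for 24hr.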

[2] = target: Estrogen receptor beta (Homo sapiens) (UniProt Q92731); experiment: qHTS assay to identify small molecule agonists of the estrogen receptor beta (ER-beta) signaling pathway (AID 1259377; active means well fitted activation curve with a large enough effect in the signal ratio in the repeat runs, not every such curve was filed as active; the % refers to the signal ratio)
Outline: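 Reporter cells (HEK293T, ER-beta-UAS-bla) receive compounds or DMSO after a 6 hr pre-incubation. They then incubate 16 hr at 37C/5% CO2, and fluorescence from LiveBLAzer B/G substrate is measured after 2 hours at room temperature.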

[3] = target: Estrogen receptor beta (Homo sapiens) (UniProt Q92731); experiment: qHTS assay to identify small molecule antagonists of the estrogen receptor beta (ER-beta) signaling pathway (AID 1259378; active means well fitted inhibition curve with a large enough effect in the signal ratio in the repeat runs, not every such curve was filed as active; the % refers to the signal ratio; further: potency means the concentration at half of the fitted maximal effect)
Outline: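 Antagonist mode: compounds added to beta-lactamase reporter HEK293T ER-beta-UAS cells stimulated with E2 (1nM final), 16 hr at 37C. LiveBLAzer B/G FRET substrate, 2 hours room temperature, fluorescence read-out.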

[4] = qHTS assay to identify small molecule agonists of the androgen receptor (AR) signaling pathway in the presence of an antagonist - cell viability counter screen (AID 1259379; active means well fitted curve in the direction sought with a large enough effect in the repeat runs; an effect the other way counts as inactive or inconclusive; further: nearly all actives have a fitted effect of over 25% in size; further: potency means the concentration at half of the fitted maximal effect)
Outline: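 Each compound was tested at 15 concentrations on MDA-kb2 cells in the presence of 3.0uM nilutamide. Viability was measured by CellTiter-Fluor fluorescence after a 16 hr incubation at 37C in a CO2-free atmosphere.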

[5] = qHTS assay to identify small molecule agonists of the estrogen receptor beta (ER-beta) signaling pathway - cell viability counter screen (AID 1259380; active means well fitted curve in the direction sought with a large enough effect in the repeat runs; an effect the other way counts as inactive or inconclusive; further: nearly all actives have a fitted effect of over 30% in size; further: potency means the concentration at half of the fitted maximal effect)
Outline: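 Compounds dissolved in DMSO were pin-transferred onto ER-beta-UAS-bla HEK293T cells that had settled 6 hr, and exposure ran 16 hr at 37C. Following the reporter read, CellTiter-Glo luminescence after 30 min at room temperature indicated cytotoxicity.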

[6] = qHTS assay to identify small molecule antagonists of the estrogen receptor beta (ER-beta) signaling pathway - cell viability counter screen (AID 1259382; active means well fitted curve in the direction sought with a large enough effect in the repeat runs; an effect the other way counts as inactive or inconclusive; further: nearly all actives have a fitted effect of over 55% in size; further: potency means the concentration at half of the fitted maximal effect)
Outline: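 CellTiter-Glo ATP luminescence measured after the LiveBLAzer read in the same wells; ER-beta-UAS-bla HEK293T cells, 16 hr compound treatment with 1nM 17-beta-estradiol agonist at 37C, 5% CO2.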

[7] = qHTS assay to identify small molecule agonists or antagonists of the thyroid stimulating hormone receptor (TSHR) signaling pathway - wild type cell line counter screen (AID 1259384)
Outline: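 Counter screen in untransfected Hek293: compounds (15-point titration, triplicate) plus phosphodiesterase inhibitor Ro20-1724 added after 18 h plating; 30 min RT. Intracellular cAMP via competitive d2/cryptate immunoassay, 1 h incubation.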

[8] = target: Thyrotropin receptor (Homo sapiens) (UniProt P16473); experiment: qHTS assay to identify small molecule antagonists of the thyroid stimulating hormone receptor (TSHR) signaling pathway (AID 1259385); further: nearly all actives have a fitted effect of over 20% in size; further: potency means the concentration at half of the fitted maximal effect
Outline: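 Antagonist mode: compound-treated TSHR-expressing HEK293 cells were stimulated with 1.5 ng/mL TSH (final) in presence of Ro20-1724 for 30 min at RT. HTRF cAMP detection after 1 h; each compound tested at 15 concentrations, triplicate.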

[9] = target: Estrogen receptor (Homo sapiens) (UniProt P03372); experiment: qHTS assay to identify small molecule agonists of the estrogen receptor alpha (ER-alpha) signaling pathway in the presence of an antagonist (AID 1259383); further: top concentration of the series differs between compounds; nearly all actives have a fitted effect of over 15% in size
Outline: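 Luminescent ERE-luciferase reporter, VM7Luc4E2 cells (endogenous ER-alpha); 10.0nM ICI-182,780 final; 15-point compound titration; 22hr at 37C; ONE-Glo, 30min RT.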

[10] = target: Androgen receptor (Homo sapiens) (UniProt P10275); experiment: qHTS assay to identify small molecule agonists of the androgen receptor (AR) signaling pathway in the presence of an antagonist (AID 1259381); further: nearly all actives have a fitted effect of over 15% in size
Outline: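 Plated MDA-kb2 cells (3,000/well) were pre-incubated 5hr, given nilutamide (3.0uM final) or buffer, then dosed with compounds in DMSO at 15 concentrations. Luciferase activity was quantified by luminescence after 16hr at 37C.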

Estrogen receptor beta (Homo sapiens), sequence (Q92731 whole entry, looked up): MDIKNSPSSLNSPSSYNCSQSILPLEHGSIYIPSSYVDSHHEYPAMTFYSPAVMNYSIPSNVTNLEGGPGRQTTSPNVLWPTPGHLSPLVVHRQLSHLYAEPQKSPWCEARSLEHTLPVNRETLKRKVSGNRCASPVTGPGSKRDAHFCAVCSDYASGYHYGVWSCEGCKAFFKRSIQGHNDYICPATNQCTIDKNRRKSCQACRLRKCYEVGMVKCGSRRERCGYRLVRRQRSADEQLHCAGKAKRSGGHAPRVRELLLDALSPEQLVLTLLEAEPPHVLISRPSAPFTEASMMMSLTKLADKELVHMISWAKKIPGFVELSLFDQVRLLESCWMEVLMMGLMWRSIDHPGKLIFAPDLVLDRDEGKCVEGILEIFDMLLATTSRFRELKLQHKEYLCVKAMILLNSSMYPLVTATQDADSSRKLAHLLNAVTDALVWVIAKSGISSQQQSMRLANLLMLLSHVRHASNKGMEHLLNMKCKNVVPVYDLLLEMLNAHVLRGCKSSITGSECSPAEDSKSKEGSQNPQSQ
Androgen receptor (Homo sapiens), sequence (P10275 whole entry, looked up): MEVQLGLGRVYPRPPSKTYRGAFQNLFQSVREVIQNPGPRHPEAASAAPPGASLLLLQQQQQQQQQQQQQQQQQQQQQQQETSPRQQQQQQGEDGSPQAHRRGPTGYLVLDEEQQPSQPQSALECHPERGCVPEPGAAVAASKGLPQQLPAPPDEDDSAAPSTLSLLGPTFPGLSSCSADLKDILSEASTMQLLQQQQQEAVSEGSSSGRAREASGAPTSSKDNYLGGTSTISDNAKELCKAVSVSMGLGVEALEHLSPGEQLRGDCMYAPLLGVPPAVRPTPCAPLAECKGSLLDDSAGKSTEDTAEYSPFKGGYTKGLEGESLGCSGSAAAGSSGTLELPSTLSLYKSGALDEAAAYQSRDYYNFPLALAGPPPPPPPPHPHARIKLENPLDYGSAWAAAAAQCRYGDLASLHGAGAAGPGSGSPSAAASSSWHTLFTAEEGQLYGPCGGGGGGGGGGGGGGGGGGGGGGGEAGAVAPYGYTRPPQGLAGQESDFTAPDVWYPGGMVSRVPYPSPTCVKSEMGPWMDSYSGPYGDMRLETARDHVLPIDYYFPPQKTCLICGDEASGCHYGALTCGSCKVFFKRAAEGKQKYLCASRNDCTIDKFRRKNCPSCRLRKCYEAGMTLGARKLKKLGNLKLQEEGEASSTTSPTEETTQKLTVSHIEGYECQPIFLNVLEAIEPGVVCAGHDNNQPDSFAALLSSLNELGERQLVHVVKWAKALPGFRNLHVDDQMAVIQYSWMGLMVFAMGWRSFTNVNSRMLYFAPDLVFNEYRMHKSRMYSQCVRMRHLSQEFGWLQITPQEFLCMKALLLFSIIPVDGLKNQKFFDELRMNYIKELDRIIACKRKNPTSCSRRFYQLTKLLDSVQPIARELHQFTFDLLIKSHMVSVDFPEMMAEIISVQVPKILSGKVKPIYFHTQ
Estrogen receptor (Homo sapiens), sequence (P03372 whole entry, looked up): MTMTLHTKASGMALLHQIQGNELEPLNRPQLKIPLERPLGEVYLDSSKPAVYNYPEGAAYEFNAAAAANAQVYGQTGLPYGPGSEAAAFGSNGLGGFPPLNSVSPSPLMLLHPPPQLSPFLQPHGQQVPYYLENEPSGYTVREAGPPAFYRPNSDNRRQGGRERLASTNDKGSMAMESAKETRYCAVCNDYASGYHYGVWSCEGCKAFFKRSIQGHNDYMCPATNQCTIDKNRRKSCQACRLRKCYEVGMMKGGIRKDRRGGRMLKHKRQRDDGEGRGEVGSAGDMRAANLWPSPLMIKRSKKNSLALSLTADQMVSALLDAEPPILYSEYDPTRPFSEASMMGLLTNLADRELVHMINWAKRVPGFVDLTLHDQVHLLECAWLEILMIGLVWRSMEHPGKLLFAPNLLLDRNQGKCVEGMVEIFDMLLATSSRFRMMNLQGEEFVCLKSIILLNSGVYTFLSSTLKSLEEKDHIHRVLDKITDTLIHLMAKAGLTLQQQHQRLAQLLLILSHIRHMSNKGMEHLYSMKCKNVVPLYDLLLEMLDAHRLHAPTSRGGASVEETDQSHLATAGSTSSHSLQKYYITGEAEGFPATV
Thyrotropin receptor (Homo sapiens), sequence (P16473 whole entry, looked up): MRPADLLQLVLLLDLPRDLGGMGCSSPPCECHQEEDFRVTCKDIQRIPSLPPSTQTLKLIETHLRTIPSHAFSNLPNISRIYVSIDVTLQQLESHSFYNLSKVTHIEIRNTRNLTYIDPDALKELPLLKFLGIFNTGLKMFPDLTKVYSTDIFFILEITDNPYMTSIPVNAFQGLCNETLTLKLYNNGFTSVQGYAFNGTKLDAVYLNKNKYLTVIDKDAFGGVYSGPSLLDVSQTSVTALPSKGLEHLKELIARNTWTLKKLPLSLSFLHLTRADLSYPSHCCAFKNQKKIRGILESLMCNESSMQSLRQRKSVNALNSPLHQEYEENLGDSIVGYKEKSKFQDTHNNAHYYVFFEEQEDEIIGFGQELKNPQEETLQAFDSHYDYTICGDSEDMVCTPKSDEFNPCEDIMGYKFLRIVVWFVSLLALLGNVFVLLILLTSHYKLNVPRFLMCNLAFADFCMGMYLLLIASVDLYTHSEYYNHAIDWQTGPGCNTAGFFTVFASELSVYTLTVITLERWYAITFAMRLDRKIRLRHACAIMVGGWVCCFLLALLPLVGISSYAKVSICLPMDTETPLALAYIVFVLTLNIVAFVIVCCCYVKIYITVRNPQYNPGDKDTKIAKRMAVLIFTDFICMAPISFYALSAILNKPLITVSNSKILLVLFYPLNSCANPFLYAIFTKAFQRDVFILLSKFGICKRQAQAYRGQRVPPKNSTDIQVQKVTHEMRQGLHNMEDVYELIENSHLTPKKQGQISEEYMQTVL

Row | SMILES | Potency [1] | Potency [2] | Potency [3] | Potency [4] | Potency [5] | Potency [6] | Potency [7] | Potency [8] | Potency [9] | Potency [10]
1 | N#Cc1ccc(N(CC(N)=O)CC(F)(F)F)cc1C(F)(F)F | inactive | inactive | inactive | inactive | inactive | inactive | inactive | inactive |  | 
2 | Clc1ccc(C(Cl)(Cl)Cl)cc1Cl | inactive | inactive | inactive |  | inactive | inactive |  |  |  | 
3 | O=[N+]([O-])c1ccc(Cl)c(Cl)c1Cl | inactive | inactive | inactive | inactive |  | inactive | inactive |  | inactive | 
4 | CSSC | 15.5 µM (active) | inactive | inactive | inactive | inactive | inactive | inactive | inactive |  | 
5 | Cc1ccc([N+](=O)[O-])[c]2c1[O][Hg]2 | 0.266 µM (active) | inactive |  | 13.3 µM (active) | 4.22 µM (active) | 5.31 µM (active) | inactive | 21.1 µM (active) |  | inactive
6 | CC(C)C(Br)C(=O)NC(N)=O (configuration not stated) | inactive | inactive | inactive | inactive | inactive |  | inactive | inactive | inactive | 
7 | OCC(Br)CBr (configuration not stated) | inactive | inactive | inactive | inactive | inactive |  |  | inactive |  | 
8 | Clc1ccc(C2(Cn3cncn3)OCCO2)c(Cl)c1 | inactive | inactive | inactive | inactive | inactive | inactive |  | inactive |  | 
9 | C=CCOC(=O)c1ccccc1N | inactive | inactive |  | inactive | 30.8 µM (active) | inactive | inactive | inactive |  | inactive
10 | ClC(Cl)C(Cl)(Cl)Cl | inactive | inactive | inactive | inactive | inactive | inactive | inactive | inactive |  | 
11 | Cc1ccn2nc(S(=O)(=O)Nc3c(F)cccc3F)nc2n1 | inactive | inactive | inactive | inactive | inactive | inactive | inactive | inactive |  | 
12 | COP(=O)(OC)Oc1ccc([N+](=O)[O-])cc1 | inactive | inactive | inactive |  | inactive |  |  | inactive | inactive | 
13 | S=C=NCCc1ccccc1 | inactive | inactive | 30.7 µM (active) |  |  | inactive | inactive | inactive |  | inactive
14 | Nc1cc(Cl)ccc1Cl | inactive | inactive | inactive | inactive | inactive | inactive |  | inactive |  | 
15 | CC(Cl)CCl (configuration not stated) | inactive | inactive | inactive | inactive | inactive |  | inactive | inactive | inactive | 
16 | C=CC(=C)C | inactive | inactive | inactive | inactive | inactive |  | inactive | inactive | inactive | 
17 | ClSC(Cl)(Cl)Cl | inactive | inactive | inactive | inactive | inactive |  | inactive | inactive |  | 
18 | C#CCC1=C(C)C(OC(=O)C2C(C=C(C)C)C2(C)C)CC1=O (configuration not stated) | inactive | inactive | 60.7 µM (active) | inactive |  |  | inactive | inactive |  | 
19 | CCC[CH2][Sn]([CH2]CCC)([O]C(C)=O)[O]C(C)=O | 2.19 µM (active) | inactive | 0.174 µM (active) | 0.978 µM (active) | 0.276 µM (active) |  | inactive | inactive | inactive | 
20 | COCCC#N | inactive | inactive | inactive | inactive |  | inactive | inactive | inactive |  | 
21 | COC(=O)/C=C(\C)OP(=O)(OC)OC | inactive | inactive |  | inactive | inactive | inactive | inactive |  | inactive | 
22 | CCC(C)Br (configuration not stated) | inactive | inactive | inactive | inactive | inactive | inactive |  | inactive |  | 
23 | CCC[CH2][Sn]([CH2]CCC)([CH2]CCC)[CH2]CCC | 13.7 µM (active) | inactive | 19.3 µM (active) | 13.7 µM (active) | 27.3 µM (active) | 43.3 µM (active) | inactive | inactive |  | 
24 | CC(=O)C(Cl)C(=O)N(C)C (configuration not stated) | inactive | inactive | inactive | inactive | inactive |  | inactive | inactive | inactive | 
25 | CNC(=O)Oc1cc(C)cc(C(C)C)c1 | inactive | inactive | inactive | inactive |  |  |  |  | inactive | 
26 | CCCCCCC[CH2][Sn]([Cl])([Cl])[CH2]CCCCCCC | inactive | inactive | 48.5 µM (active) | inactive |  | inactive | inactive | inactive | inactive | inactive
27 | CC(C)Br | inactive | inactive |  | inactive |  | inactive |  | inactive | inactive | 
28 | CC(C)N(C(=O)SC/C(Cl)=C/Cl)C(C)C | inactive | inactive |  | inactive | inactive |  | inactive | inactive | inactive | 
